About 79,000 compounds went through this panel and 15% of them were active in at least one assay; those are over-represented in the sample as a whole. Activity calls are given as the source filed them. Cut-off read from the data, not from the text of the source: active = growth inhibition above about 70%; inactive = the rest.
How the values were obtained:
[1] = NCI Yeast Anticancer Drug Screen. Data for the rad50 strain (AID 155);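 note: 0% = growth of vehicle-only cultures of the same strain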; settings: S. cerevisiae rad50 strain growth inhibition; at 50.0 µM; active compounds read high
Procedure, shortened: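 A DNA repair-deficient yeast mutant serves as the test organism; compound-induced growth inhibition is calculated against vehicle-treated cells.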

[2] = NCI Yeast Anticancer Drug Screen. Data for the mec2-1 strain (AID 157); settings: S. cerevisiae mec2-1 strain, at 50.0 µM, active compounds read high
Procedure, shortened: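 Vehicle-treated cultures served as reference for growth inhibition of compound-exposed mec2-1 yeast.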

[3] = NCI Yeast Anticancer Drug Screen. Data for the sgs1 mgt1 strain (AID 161);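 note: 0% = growth of cultures given vehicle only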; settings: S. cerevisiae sgs1 mgt1 strain, at 50.0 µM, active compounds read high
Procedure, shortened: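 Inhibition of yeast growth, normalised to vehicle-treated controls, is reported for a strain bearing genetic alterations in DNA damage repair.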

[4] = NCI Yeast Anticancer Drug Screen. Data for the cln2 rad14 strain (AID 165);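 note: 0% = growth equal to vehicle treated cultures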; settings: S. cerevisiae cln2 rad14 strain, at 50.0 µM, active compounds read high
Procedure, shortened: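 Each compound was tested on cln2 rad14 yeast. Inhibition of growth was calculated against vehicle-exposed controls.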

[5] = NCI Yeast Anticancer Drug Screen. Data for the bub3 strain (AID 167); settings: S. cerevisiae bub3 mutant strain, at 50.0 µM, active compounds read high
Procedure, shortened: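 Inhibition values come from growth of compound-treated mutant yeast normalised to vehicle-treated controls.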

[6] = NCI Yeast Anticancer Drug Screen. Data for the mlh1 rad18 strain (AID 175); settings: S. cerevisiae mlh1 rad18 strain growth inhibition; at 50.0 µM; active compounds read high
Procedure, shortened: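 Vehicle-treated cultures served as the reference for growth inhibition in a yeast strain carrying DNA damage repair alterations exposed to each compound.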

Measured: growth inhibition

CC1CC(C)OC(C)(Cc2ccccc2)O1 (stereo unspecified)
inactive: [1] 23.8% | [2] 20.4% | [3] 25.6% | [4] -19.9% | [5] -2.15% | [6] -13.9%

CC(=O)C(C)C(C)=O
inactive: [1] -2.95% | [2] 0.7% | [3] 1.4% | [4] -21.6% | [5] 22.6% | [6] -0.85%

Cc1ccc2ccccc2c1Br
inactive: [1] -4.55% | [2] -0.85% | [3] 1.6% | [4] -14.8% | [5] -3.2% | [6] -8.55%

CCCN(N)CCC
inactive: [1] -8.15% | [2] -16.6% | [3] -7.8% | [4] -45.2% | [5] 0.25% | [6] -1.6%

O=C1C=C(O)C(=C/C=C/C=C/c2c(O)cc(O)cc2O)C(O)=C1
inactive: [1] -12.4% | [2] -13.6% | [3] -2.65% | [4] 10.2% | [5] 6.65% | [6] -5.7%

CCOC(=O)c1cn2ccccc2c1C(=O)OCC
inactive: [1] 3.5% | [2] -3.1% | [3] -7.45% | [4] -23.2% | [5] -4.1% | [6] -14.8%

O=CNc1ccccc1Cc1ccccc1
inactive: [1] 13.2% | [2] -24% | [3] 4.5% | [4] 7.85% | [5] 4.25% | [6] 1.65%

Cc1cccc(N/N=C2\CCSc3ccccc32)c1
inactive: [1] 17.9% | [2] 8.45% | [3] 3.35% | [4] 5.95% | [5] 3.75% | [6] 4%

CCCCOC(=O)/C(=C\c1ccc(OC(C)=O)c(OC)c1)NC(=O)c1ccccc1
inactive: [1] 4.7% | [2] 7.6% | [3] -1.5% | [4] -10.3% | [5] 14.9% | [6] -6.35%

COc1cc(OC)c(-c2cc(C(=O)O)c3cc4ccccc4cc3n2)c(OC)c1
inactive: [1] 18.2% | [2] 23.2% | [3] 24.1% | [4] 16.7% | [5] 21.6% | [6] 32%

Cc1ccc(S(=O)(=O)N2CCCSCCN(S(=O)(=O)c3ccc(C)cc3)CCCSCC2)cc1
inactive: [1] -0.25% | [2] -32.5% | [3] -30.2% | [4] -9.4% | [5] -28.6% | [6] -24.4%

COC(=O)C1C(c2ccccc2)C1(C#N)C#N (stereo unspecified)
inactive: [1] -42.5% | [2] 2.55% | [3] -1% | [4] -25.6% | [5] -5.55% | [6] 3.3%

COc1cc2[nH]c3c(c2cc1OC)CCN[C@]31CC[C@]2(CC3c4c(cc(OC)c(O)c42)CCN3C)C[C@H]1OC (stereo partly specified)
inactive: [1] 10.8% | [2] -6% | [3] -16.4% | [4] -2.9% | [5] 7.95% | [6] 7.35%

Cc1nc(C)c(C(=O)NN)cc1C(=O)NN
inactive: [1] 9.05% | [2] -3.7% | [3] -4.6% | [4] 7.45% | [5] -0.7% | [6] -14.7%

O=C1CSC(c2cccc([N+](=O)[O-])c2)N1c1ccc(-n2c(-c3ccccc3)nc3ccccc3c2=O)cc1 (stereo unspecified)
inactive: [1] -10.8% | [2] -17.1% | [3] 11.9% | [4] -6.8% | [5] 34% | [6] 7.25%

Clc1cc2nc(C3CCCO3)[nH]c2cc1Cl (stereo unspecified)
inactive: [1] 24.3% | [2] 2.15% | [3] 29.5% | [4] 5% | [5] 19.9% | [6] 55.2%

CC1NNC(=S)NN1
inactive: [1] -19.3% | [2] 1.35% | [3] 0.85% | [4] -9.7% | [5] 1.4% | [6] 11.8%

CC(COCc1ccccc1)C1OC(C)(C)OC(C#N)C1C (stereo unspecified)
inactive: [1] -1.05% | [2] -1.4% | [3] -4.8% | [4] -20.4% | [5] 11.7% | [6] 14.3%

O=C(O)c1ccccc1SC(Sc1ccccc1C(=O)O)c1cccs1
inactive: [1] 12.4% | [2] -9.65% | [3] 3.75% | [4] -4.55% | [5] 6.25% | [6] 4%

CN(C)Cc1ccccc1COC(=O)c1ccc([N+](=O)[O-])cc1Cl
inactive: [1] -8.9% | [2] -12.6% | [3] 10.8% | [4] -29.1% | [5] 3.65% | [6] -34.1%

CCO/C(C)=N/n1c(C)nc2[nH]ncc2c1=O
inactive: [1] 1.55% | [2] -10.8% | [3] 5.55% | [4] -6.45% | [5] 11.7% | [6] 17.9%
